Compound activity: PubChem, National Center for Advancing Translational Sciences (NCATS)
Compounds with a hit are over-represented: about 6.6% of the library has one in this group of screens.
KB-V1 cytotox: kills drug-selected multidrug resistant KB-V1 cells; KB-V1 MDR cells viability, CellTiter-Glo, 72 h; Potency, µM (series often up to 46.1 µM), most hits filed as cytotoxic; actives 3.4% (n = 400,000); AID 1347076; note: % is set by controls: 0 for no effect and ±100 for the full control effect; nearly all actives have a fitted effect of over 60% in size
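KB-V1 MDR subline cells in DMEM (phenol-red free, 10% FBS) exposed to compounds in qHTS concentration series for 72 h at 37 degrees C. Viability read by CellTiter-Glo luminescence; concentration-effect curves fitted after normalization and correction.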
RGS4 inh: human RGS4 inhibition | AID 504845 | Potency, µM (doses to about 114 µM), for inactives: at the top dose activity change, negative = inhibition, most hits filed as inhibitors | actives 0.039% (n = 390,000) | Transcreener GDP fluorescence polarization, RGS4-accelerated GTP hydrolysis | P49798; note: % is set by controls: 0 for no effect and ±100 for the full control effect; nearly all actives have a fitted effect of over 75% in size
Target sequence (P49798 whole entry, looked up): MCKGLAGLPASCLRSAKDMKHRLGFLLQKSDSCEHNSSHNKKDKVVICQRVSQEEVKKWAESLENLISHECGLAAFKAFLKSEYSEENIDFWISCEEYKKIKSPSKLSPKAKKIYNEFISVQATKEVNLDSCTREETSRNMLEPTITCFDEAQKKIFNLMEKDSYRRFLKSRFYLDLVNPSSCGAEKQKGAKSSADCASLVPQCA
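MLSMR compounds (23 nl, pin-transferred) preincubated 10 min at room temperature with a 500nM (2x) first reagent, then RGS4 at 900nM (2x) plus Transcreener GDP mix added; fluorescence polarization (620/688 nm) read before and after 90 min at 30 °C.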
MCF10A rereplic: DNA re-replication induction in MCF 10a cells. Potency, µM (doses to about 46.1 µM), for the others: top-dose activity, positive = re-replication, usual class: activators. actives 2.9% (n = 350,000). MCF 10A DNA re-replication, Hoechst nuclear intensity, 48 h; note: % of control where 0% means no effect; nearly all actives have a fitted effect of over 50% in size
KB-3-1 cytotox: kills parental KB-3-1 adenocarcinoma cells. KB-3-1 viability, CellTiter-Glo ATP luminescence, 72 h. Potency, µM (top dose mostly 46.1 µM), actives largely listed as cytotoxic. actives 1.4% (n = 400,000); note: % is set by controls: 0 for no effect and ±100 for the full control effect; nearly all actives have a fitted effect of over 60% in size
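72 h, 37 °C compound treatment of KB-3-1 parental cells; CellTiter-Glo added, 10 min, luminescence read. Data corrected against DMSO-only plates and normalized before curve fitting.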
PTAP TSG101 blk: blocks PTAP/TSG101 interaction to inhibit HIV-1 budding | Q99816 | 340,000 tested, under 10 active | AID 493005 | Potency, µM (titrated, usually from 115 µM), inactives show at the top dose activity change, negative = inhibition, actives largely listed as inhibitors | Fluorescence polarization, FITC-PTAP peptide / Tsg101 binding; active = well fitted inhibition curve with a large enough effect in the main read-out, with a control signal flat, not every such curve was filed as active; inconclusive = small, poorly fitted or top-dose-only effect, or effect the other way, or a change in a side signal; inactive = no such curve, though single readings can be large or run the other way; note: % of control where 0% means no effect
Target sequence (Q99816 whole entry, looked up): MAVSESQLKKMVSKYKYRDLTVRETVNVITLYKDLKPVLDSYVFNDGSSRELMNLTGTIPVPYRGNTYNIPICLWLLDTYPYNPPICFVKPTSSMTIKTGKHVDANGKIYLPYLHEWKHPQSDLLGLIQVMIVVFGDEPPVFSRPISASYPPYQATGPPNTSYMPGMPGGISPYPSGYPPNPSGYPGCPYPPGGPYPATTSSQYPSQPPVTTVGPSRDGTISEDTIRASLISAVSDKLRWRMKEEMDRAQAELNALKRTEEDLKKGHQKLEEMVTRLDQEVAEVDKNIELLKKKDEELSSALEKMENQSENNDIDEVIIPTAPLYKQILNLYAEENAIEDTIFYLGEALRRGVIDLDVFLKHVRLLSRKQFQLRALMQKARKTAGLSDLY
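Fluorescence anisotropy tracks displacement of a FITC-tagged PTAP peptide (50 nM) from the Tsg101 binding domain (10 uM), following a 20 min room-temperature incubation at pH 7.5.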
SW480 rerep: induces DNA re-replication in SW480 colon adenocarcinoma cells; Potency, µM (titrated, usually from 46.1 µM), for inactives: top-dose re-replication activation, hits mostly activators; actives 1.8% (n = 340,000); SW480 DNA re-replication, Hoechst DNA content imaging, 48 h; note: % of control where 0% means no effect; nearly all actives have a fitted effect of over 55% in size
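SW480 cells exposed to compounds for 48 hr at 37 C, 5% CO2, then Hoechst-stained 40 min. Nuclear DNA content imaged by fluorescence scanning (405 nm excitation, 500-530 nm emission); re-replication scored as increased high-intensity nuclei.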
* marks the source's active call; other numbers are inactive results; i = inactive; ? = inconclusive; / = not tested or not shown; ! = not active in a repeat; [ ] = remark or other dose. Unless noted, calls come from the whole dose curve; as a rule, active = well fitted curve in the direction sought with a large enough effect; inconclusive = small, poorly fitted or top-dose-only effect, or another doubt; inactive = no such curve, though single readings can be large; an effect the other way counts as inactive or inconclusive. Potency is the fitted concentration of half-maximal effect.

SMILES	KB-V1 cytotox	RGS4 inh	MCF10A rereplic	KB-3-1 cytotox	PTAP TSG101 blk	SW480 rerep
CC1=CC(C)(C)n2c(O)c(N=NC(N)=S)c3cc(C)cc1c32	i	0%[11.4 µM]	?	i	-9%	16µM*
CCc1cccc(NC(=O)Cn2cc(C(=O)c3ccncc3)c(=O)c3cc(C)c(C)cc32)c1	/	21%	/	/	/	/
CC1=CC(=O)C=C(C)C1=NOS(=O)(=O)c1ccccc1	?	-9%[11.4 µM]	7.3µM*	?	-2%	7.3µM*
CCN1CCN(c2ccc(Nc3ccnc4ccccc34)cc2)CC1	i	10%	?	?	-4%	15µM*
COc1ccc(-c2cc3ccc(O)c(CN4CCCC4)c3oc2=O)cc1OC	/	-21%	/	/	/	/
CCOc1ccc(N(C(=O)c2ccc(Cl)cc2)S(=O)(=O)c2ccc3c(c2)n(C)c(=O)n3C)cc1	i	0%	/	i	/	/
CCSc1cc(C)nc2c(-c3ccc(Cl)cc3)c(C)nn12	i	12%	15µM*	i	-3%	18µM*
CN(Cc1ccc(F)cc1)S(=O)(=O)c1nnc(NC(=O)c2ccc(F)cc2)s1	i	-52%	/	?	/	/
CCOc1nc(-c2ccccc2)ccc1-c1noc(COC)n1	23µM*	21%	24%	i	-4%	?
COC(=O)c1ccccc1NC(=O)Cn1c(-c2nonc2N)nc2ccccc21	?	27%	0.16µM*	0.63µM*	-7%	0.32µM*
Cc1csc(N/N=C/c2ccccn2)n1	?	-7%	?	?	2%	3.7µM*
CC(C)(Sc1ccc(CCN(CCCCC2CCCCC2)C(=O)NC2CCCCC2)cc1)C(=O)O	i	27µM*!	?	i	-8%	-4%
CCCCOc1ccc(C(O)(CC)CCN2CCOCC2)cc1 (stereo unspecified)	?	-1%	-8%	i	-2%	-3%
Nc1cc(N2CCOCC2)c(Cl)cc1[N+](=O)[O-]	6.5µM*	29%	1%	i	2%	2%
Cc1ccccc1Nc1cc(C(=O)NCc2ccco2)c2ccccc2n1	8.2µM*	-44%	-38%	?	-2%	?
CC(=O)OCC(NC(=O)C(CCCCNC(=O)OCc1ccccc1)NC(=O)OC(C)(C)C)C1OC(n2ccc(=O)[nH]c2=O)C(OC(C)=O)C1OC(C)=O (stereo unspecified)	/	9%	/	/	/	/
Cc1ccc(S(=O)(=O)NCc2ccccc2)cc1C(=O)N1CCN(S(=O)(=O)c2ccccc2)CC1	i	29%	7%	i	-1%	-5%
CCc1ccccc1NC(=O)C(=O)NCC(c1cccnc1)N1CCN(c2ccccc2F)CC1 (stereo unspecified)	i	-10%	/	i	/	/
Cc1ccc(NC(=O)Cn2c(=O)n(Cc3ccco3)c(=O)c3oc4ccccc4c32)cc1C	i	-29%	/	i	/	/
COc1ccc(CCNC(=O)Cn2cc(S(=O)(=O)Cc3ccccc3F)c3ccccc32)cc1OC	i	-1%	/	i	/	/
COc1ccc(NC(=S)NCCc2ccccc2OC)c(OC)c1	21µM*	11%	1%	?	-5%	5%
CSc1ccc(CCNC(=O)c2ccc3c(c2)nc2n3CCCCC2)cc1	i	-18%	/	?	/	/
COc1cccc(NC(=O)CN2CCN(S(=O)(=O)c3ccc(F)cc3)CC2)c1	i	18%	-11%	i	-3%	1%
O=C(NS(=O)(=O)c1ccc(NC(=O)C2CCCO2)cc1)c1ccccc1 (stereo unspecified)	i	-12%	-4%	i	-3%	2%
CCN(CC)S(=O)(=O)c1ccc2c(c1)N(CC(=O)N1CCN(c3cccc(Cl)c3)CC1)C(=O)CO2	i	9%	/	i	/	/
SMILES	KB-V1 cytotox	RGS4 inh	MCF10A rereplic	KB-3-1 cytotox	PTAP TSG101 blk	SW480 rerep
CCN(CC)S(=O)(=O)c1cccc(NC(=O)C2SC(=Nc3ccc(C)cc3C)C(C(=O)NCC3CCCO3)=C2N)c1 (stereo unspecified)	21µM*	-28%	?	?	-6%	?
CC[C@@H](CC1CCCCC1)C(=O)N(Cc1ccccc1)c1ccccc1	?	12%	14%	i	0%	-4%
O=CC(=O)c1ccc(Br)cc1	?	/	/	i	/	/
COc1cccc(Nc2nc(NCC3CCCO3)c3ccccc3n2)c1 (stereo unspecified)	2.3µM*	-14%	?	?	-2%	3%
COc1cc(NC(=O)C(Cc2ccccc2)NS(=O)(=O)c2cccc3nsnc23)cc(OC)c1 (stereo unspecified)	i	0%	/	?	/	/
c1ccc(Cc2nnc(Sc3ccccc3)c3ccccc23)cc1	i	-5%	?	i	-1%	15µM*
CCOc1ccccc1/C=N/Nc1ccc(Cl)nn1	i	9%	-8%	i	-2%	-1%
C=CCN(c1ccccc1)S(=O)(=O)c1cccc(C(=O)NCC2CCCO2)c1 (stereo unspecified)	?	19%	5%	i	-2%	2%
CCOC(=O)C(O)(NC(=O)c1cccnc1)C(F)(F)F (stereo unspecified)	i	1%	-6%	i	-2%	1%
CC(C)Sc1nc2ccccc2n1CC(=O)NCc1ccc2c(c1)OCO2	15µM*	-17%	16%	i	/	0%
Cc1ccc2nsnc2c1NC(=O)CCl	i	4%	13%	i	-1%	?
OC(C1=C/C(=C\c2ccncc2)c2ccccc21)c1ccncc1 (stereo unspecified)	16µM*	/	/	?	/	/
CCCN(C(=O)Cn1ncc2c1-c1ccccc1OC2)c1cccc(C)c1	i	19%	/	i	/	/
CC1CCN(c2nc3c(S(=O)(=O)c4cccc(Cl)c4)nnn3c3ccsc23)CC1	i	8%	/	i	/	/
C=CCn1c(C(C)NC(=O)c2ccc(C)cc2)n[nH]c1=S (stereo unspecified)	?	-36%	0%	i	-4%	2%
CSC1=NC(C)(C)C=C(/C=C/c2ccc(Cl)cc2)N1	?	?	16µM*	i	-2%	0.65µM*
Cc1ccc2c(c1)/C(=C/c1ccccc1)C(=O)N2	?	-22%	?	?	-1%	?
C=CCOC(=O)C1=C(C)NC(SCC(=O)Nc2nccs2)=C(C#N)C1c1ccc(Cl)cc1 (stereo unspecified)	i	-5%	1µM*	?	-1%	1.6µM*
COc1ccc(C(=O)NC2(C(F)(F)F)C(=O)NC(C)=C2C#N)cc1 (stereo unspecified)	i	15%	/	i	/	/
COc1ccccc1C1(CCNS(=O)(=O)c2ccc(C)cc2)CCOC(C(C)C)C1 (stereo unspecified)	3.7µM*	-4%	?	?	-5%	?
CCOC(=O)c1sc(NC(=O)CSc2nnc(C(C)C)n2C)nc1C	23µM*	17%	4%	i	-5%	-9%
Cc1ccc(-c2[nH]ncc2CNCc2ccc(CN(C)C)cc2)cc1	i	4%	/	i	/	/
